Data taken from PubChem BioAssay (NCATS).
A number with no mark means an inactive call. Records with an inconclusive call do not appear. The source made the active and inactive calls. Unless noted, calls come from the whole dose curve; as a rule, active = well fitted curve in the direction sought with a large enough effect; inconclusive = small, poorly fitted or top-dose-only effect, or another doubt; inactive = no such curve, though single readings can be large; an effect the other way counts as inactive or inconclusive.

Assays:
[1] = target: Lysosomal acid glucosylceramidase (Homo sapiens) (UniProt P04062); assay: Glucocerebrosidase-p2 (AID 348; in the data active = potency below about 10 µM; note: potency is the fitted concentration of half-maximal effect); conditions: purified GBA, blue fluorogenic substrate, 40 min
Sequence of Lysosomal acid glucosylceramidase (Homo sapiens) (P04062 whole entry, looked up): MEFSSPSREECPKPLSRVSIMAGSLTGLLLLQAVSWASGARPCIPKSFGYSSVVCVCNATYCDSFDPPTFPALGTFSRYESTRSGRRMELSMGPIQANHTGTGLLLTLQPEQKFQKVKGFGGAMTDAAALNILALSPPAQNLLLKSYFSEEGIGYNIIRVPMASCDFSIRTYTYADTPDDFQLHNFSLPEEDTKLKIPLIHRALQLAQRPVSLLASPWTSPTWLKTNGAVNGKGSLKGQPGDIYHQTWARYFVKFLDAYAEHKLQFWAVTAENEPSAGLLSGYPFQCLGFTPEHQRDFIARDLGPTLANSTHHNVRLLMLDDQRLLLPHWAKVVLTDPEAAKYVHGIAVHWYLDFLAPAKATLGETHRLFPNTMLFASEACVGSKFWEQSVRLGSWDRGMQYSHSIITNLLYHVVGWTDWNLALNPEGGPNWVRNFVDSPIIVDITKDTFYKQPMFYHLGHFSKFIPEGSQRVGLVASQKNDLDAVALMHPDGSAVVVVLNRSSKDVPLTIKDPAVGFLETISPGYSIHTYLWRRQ
Summary of the method: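 Normal human glucocerebrosidase (0.2 nM) with blue fluorogenic substrate (80 uM final) in citrate/phosphate pH 5.9 with 10mM sodium taurocholate, 0.01% tween-20; 40 min RT, NaOH/glycine stop; fluorescence Ex 365/Em 440; AC50 from a titration from 0.6 nM upwards.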

[2] = AP1 Signaling Pathway (AID 357; active = well fitted curve in either direction with a large enough effect, not every such curve was filed as active;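 note: ME-180 reporter cells stimulated with EGF at its EC50 level; % is set by controls: 0 for no effect and ±100 for the full control effect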); conditions: ME-180 AP-1-bla reporter, EGF-induced, beta-lactamase ratio, 5 h; at 7.69 µM (top of the series) unless noted
Summary of the method: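 Cells are seeded overnight, exposed to compound titrations and an EC50 level of EGF for 5 hours at 37 °C, then loaded with CCF4 dye for 2.5 hours. Beta-lactamase activity under the AP-1 element is read as a blue/green ratio.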

[3] = target: Glucocorticoid receptor (Homo sapiens) (UniProt P04150); assay: GR-GFP Redistribution (AID 450;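 active = compounds whose dose series gives a full or clear partial fitted curve of increased nuclear translocation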; note: potency is the fitted concentration of half-maximal effect); conditions: U2OS GR-GFP nuclear translocation, laser cytometry, 2 h
Sequence of Glucocorticoid receptor (Homo sapiens) (P04150 whole entry, looked up, the tested form may be a part): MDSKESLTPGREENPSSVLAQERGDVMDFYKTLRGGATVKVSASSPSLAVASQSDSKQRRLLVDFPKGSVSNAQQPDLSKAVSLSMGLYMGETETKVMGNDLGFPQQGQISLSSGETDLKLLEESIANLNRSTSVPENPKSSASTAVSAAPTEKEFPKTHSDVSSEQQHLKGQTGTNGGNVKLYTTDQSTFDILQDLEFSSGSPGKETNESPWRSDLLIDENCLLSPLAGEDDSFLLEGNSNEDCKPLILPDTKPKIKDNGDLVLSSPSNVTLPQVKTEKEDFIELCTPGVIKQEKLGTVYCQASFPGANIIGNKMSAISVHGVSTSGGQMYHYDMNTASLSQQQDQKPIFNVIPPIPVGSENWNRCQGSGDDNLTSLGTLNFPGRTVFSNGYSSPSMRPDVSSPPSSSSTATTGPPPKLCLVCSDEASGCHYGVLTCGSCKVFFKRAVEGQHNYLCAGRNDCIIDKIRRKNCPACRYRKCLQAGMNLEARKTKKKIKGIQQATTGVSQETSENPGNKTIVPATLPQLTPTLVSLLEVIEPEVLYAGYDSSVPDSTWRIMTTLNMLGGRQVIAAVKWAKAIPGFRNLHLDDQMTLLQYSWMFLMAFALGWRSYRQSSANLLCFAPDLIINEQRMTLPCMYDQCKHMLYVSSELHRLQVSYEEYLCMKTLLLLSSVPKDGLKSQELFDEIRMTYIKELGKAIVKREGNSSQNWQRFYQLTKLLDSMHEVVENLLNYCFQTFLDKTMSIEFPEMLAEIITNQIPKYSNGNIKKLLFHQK

[4] = target: Glucocorticoid receptor (Homo sapiens) (UniProt P04150); assay: GR-EFC Redistribution (AID 451; calls by dose curve; note: potency is the fitted concentration of half-maximal effect); conditions: CHO-K1 GR-EFC translocation, beta-gal luminescence, 2 h
Summary of the method: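 CHO-K1 cells expressing nuclear EA and GR-ED fragments of b-gal; compounds titrated up to 46 uM final, 2 h at 37 C. GR nuclear translocation read as complemented b-gal luminescence after 1 h RT detection.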

[5] = target: Mitogen-activated protein kinase 10 (Mus musculus) (UniProt Q61831); assay: JNK3 AlphaScreen Assay (AID 530; active = well fitted curve in either direction with a large enough effect, not every such curve was filed as active;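 note: kinase came from lysate of stimulated human HepG2 cells; signal reports phosphorylation of biotinylated GST-cJun 1-79 at Ser73 with 10 µM ATP; % is set by controls: 0 for no effect and ±100 for the full control effect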); conditions: JNK3 lysate, c-Jun phosphorylation; series mostly up to 57.1 µM
Summary of the method: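 HepG2 lysate (IL-1b/TNFa pre-activated) + biotin-GST-cJun 1-79 + anti-pSer73 cJun; cpd titration, 15 min RT; ATP 10 uM start; Tris pH 7.6, MgCl2, DTT, vanadate; beads in EDTA buffer; AlphaScreen.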

[6] = target: 3',5'-cyclic-AMP phosphodiesterase 4B (Homo sapiens) (UniProt Q07343); assay: qHTS Assay for Inhibitors of PDE-IV (AID 607; active = well fitted activation curve with a large enough effect in the main read-out, with a control signal flat, not every such curve was filed as active; note: % of control where 0% means no effect); conditions: HEK293 ACTOne CNG channel cells, membrane potential fluorescence; series mostly up to 22.9 µM
Sequence of 3',5'-cyclic-AMP phosphodiesterase 4B (Homo sapiens) (Q07343 whole entry, looked up): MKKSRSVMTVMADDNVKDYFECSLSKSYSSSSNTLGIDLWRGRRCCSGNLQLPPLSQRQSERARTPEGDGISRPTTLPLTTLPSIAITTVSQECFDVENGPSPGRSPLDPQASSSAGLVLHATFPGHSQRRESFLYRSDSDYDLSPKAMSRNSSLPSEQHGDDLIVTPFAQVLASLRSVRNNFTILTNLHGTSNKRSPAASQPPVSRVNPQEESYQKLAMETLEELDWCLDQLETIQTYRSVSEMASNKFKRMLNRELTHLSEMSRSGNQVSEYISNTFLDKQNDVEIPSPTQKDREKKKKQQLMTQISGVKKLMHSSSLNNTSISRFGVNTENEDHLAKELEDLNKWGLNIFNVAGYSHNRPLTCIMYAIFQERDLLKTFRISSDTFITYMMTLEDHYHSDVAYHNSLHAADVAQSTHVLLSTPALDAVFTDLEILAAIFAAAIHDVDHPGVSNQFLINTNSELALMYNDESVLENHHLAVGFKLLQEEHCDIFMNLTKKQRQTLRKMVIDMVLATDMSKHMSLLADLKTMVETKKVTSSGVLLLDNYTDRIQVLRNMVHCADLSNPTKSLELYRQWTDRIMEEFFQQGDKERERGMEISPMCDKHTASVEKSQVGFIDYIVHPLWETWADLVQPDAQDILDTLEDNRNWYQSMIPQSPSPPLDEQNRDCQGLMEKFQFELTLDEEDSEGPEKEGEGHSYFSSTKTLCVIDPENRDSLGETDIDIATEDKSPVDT
Summary of the method: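 HEK293 ACTOne cells with CNG channel (1000/well), endogenous PDE4; membrane potential dye, compounds up to 22.9 uM final. Fluorescence Ex 535/Em 590; RO 20-1724 (100 uM final) as reference.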

[7] = target: Dual specificity protein kinase CLK4 (Homo sapiens) (UniProt Q9HAZ1); assay: qHTS Assay for Inhibitors of CDC-like Kinase 4 (Kinase-Glo Assay) (AID 1770); conditions: recombinant Clk4, Kinase-Glo ATP depletion luminescence; series mostly up to 66.7 µM; note: nearly all actives have a fitted effect of over 65% in size; note: potency is the fitted concentration of half-maximal effect
Sequence of Dual specificity protein kinase CLK4 (Homo sapiens) (Q9HAZ1 whole entry, looked up): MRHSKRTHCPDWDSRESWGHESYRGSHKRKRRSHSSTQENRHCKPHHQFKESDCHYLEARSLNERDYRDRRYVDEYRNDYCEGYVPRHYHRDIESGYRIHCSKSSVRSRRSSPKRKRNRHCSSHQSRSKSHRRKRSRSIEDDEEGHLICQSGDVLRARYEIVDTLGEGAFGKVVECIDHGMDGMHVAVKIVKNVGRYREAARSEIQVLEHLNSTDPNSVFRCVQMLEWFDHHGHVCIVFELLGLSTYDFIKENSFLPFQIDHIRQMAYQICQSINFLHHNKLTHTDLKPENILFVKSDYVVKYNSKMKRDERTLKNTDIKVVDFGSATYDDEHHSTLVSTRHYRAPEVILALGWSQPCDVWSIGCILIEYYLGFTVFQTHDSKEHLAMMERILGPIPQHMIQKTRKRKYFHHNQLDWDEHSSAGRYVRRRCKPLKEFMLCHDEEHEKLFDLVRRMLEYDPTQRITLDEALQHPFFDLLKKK
Summary of the method: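 25 nM Clk4 with 100 uM RS repeat peptide and 1 uM ATP (final) in Tris pH7.5, 10 mM MgCl2, 4.5 h at room temperature. Remaining ATP measured by Kinase-Glo luciferase luminescence.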

[8] = target: Dual specificity protein kinase CLK4 (Homo sapiens) (UniProt Q9HAZ1); assay: qHTS Assay for Inhibitors of CDC-like Kinase 4 (ADP-Glo Assay) (AID 1771); conditions: recombinant CLK4, ADP-Glo luminescence; series mostly up to 80 µM; note: nearly all actives have a fitted effect of over 70% in size; note: potency is the fitted concentration of half-maximal effect
Summary of the method: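 25 nM Clk4, 100 uM RS peptide, 1 uM ATP (final); 2 mM MgCl2, 0.5 mM EGTA, 2.5 mM DTT, 0.01% Triton X-100; 1 hr RT. ADP-Glo readout: ATP depletion 45 min, conversion/luciferase 30 min, luminescence.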

[9] = target: Dual specificity protein kinase CLK4 (Homo sapiens) (UniProt Q9HAZ1); assay: qHTS Assay for Inhibitors of CDC-like Kinase 4 (ADP-FP Assay) (AID 1795); conditions: Transcreener ADP fluorescence polarization; series mostly up to 50 µM; note: nearly all actives have a fitted effect of over 60% in size; note: potency is the fitted concentration of half-maximal effect
Summary of the method: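 Recombinant Clk4 (6.25 nM) phosphorylated 100 uM RS repeat peptide with 1 uM ATP in 25 mM Tris pH 7.5, 10 mM MgCl2, 0.5 mM EGTA, 2.5 mM DTT, 0.01% Triton X-100 for 1 h. ADP was detected by Transcreener ADP2 competitive fluorescence polarization after 30 min at room temperature.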

[10] = target: Ubiquitin carboxyl-terminal hydrolase 1 (Homo sapiens) (UniProt O94782); assay: Inhibitors of USP1/UAF1: Pilot qHTS (AID 504865); conditions: purified USP1/UAF1, Ub-rhodamine cleavage fluorescence; series mostly up to 54.9 µM;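 note: rhodamine fluorescence freed from ubiquitin-rhodamine substrate followed over time; top concentration of the series differs between compounds; % is set by controls: 0 for no effect and ±100 for the full control effect; nearly all actives have a fitted effect of over 35% in size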
Sequence of Ubiquitin carboxyl-terminal hydrolase 1 (Homo sapiens) (O94782 whole entry, looked up): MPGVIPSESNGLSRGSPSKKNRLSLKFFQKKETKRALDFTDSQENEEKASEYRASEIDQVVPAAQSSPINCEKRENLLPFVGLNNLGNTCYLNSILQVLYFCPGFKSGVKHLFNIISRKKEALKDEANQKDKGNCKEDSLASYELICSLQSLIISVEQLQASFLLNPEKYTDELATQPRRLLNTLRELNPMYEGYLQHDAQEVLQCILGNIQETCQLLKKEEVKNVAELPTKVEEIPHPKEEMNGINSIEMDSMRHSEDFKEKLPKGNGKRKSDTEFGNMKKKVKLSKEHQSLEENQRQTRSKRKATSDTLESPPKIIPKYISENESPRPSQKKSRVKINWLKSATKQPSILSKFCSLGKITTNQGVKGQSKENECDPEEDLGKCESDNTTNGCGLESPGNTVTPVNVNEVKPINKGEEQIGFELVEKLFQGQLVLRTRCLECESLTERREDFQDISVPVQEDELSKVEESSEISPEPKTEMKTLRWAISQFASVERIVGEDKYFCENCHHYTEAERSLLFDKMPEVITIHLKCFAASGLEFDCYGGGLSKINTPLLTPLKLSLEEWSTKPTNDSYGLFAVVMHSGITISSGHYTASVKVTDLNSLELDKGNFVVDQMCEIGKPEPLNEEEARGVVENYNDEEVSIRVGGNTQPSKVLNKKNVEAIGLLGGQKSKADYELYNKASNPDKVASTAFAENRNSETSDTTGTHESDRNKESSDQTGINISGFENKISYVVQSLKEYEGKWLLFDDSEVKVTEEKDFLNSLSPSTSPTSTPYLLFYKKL
Summary of the method: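 USP1/UAF1 complex at 1 nM preincubated 15 min at room temperature with compound, then Ub-Rho substrate added at 150 nM final. Fluorescence (480/540 nm) read kinetically in 50 mM HEPES pH 7.8, 0.5 mM EDTA, 1 mM TCEP, 0.1 mg/ml BSA, 0.01% Tween-20.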

[11] = qHTS Assay for Identification of Small Molecule Agonists for Hypoxia Response Element Signaling Pathway (AID 914; active = well fitted activation curve with a large enough effect in the signal ratio, with a control signal flat, not every such curve was filed as active; the % refers to the signal ratio; note: potency is the fitted concentration of half-maximal effect; for activation: % of control where 0% means no effect); conditions: ME-180 HRE-bla reporter, beta-lactamase ratio, CoCl2, 17 h; activation: hits give high values
Summary of the method: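 HRE-bla ME-180 assay for agonist-like enhancement of an EC50 CoCl2 stimulus: 17 h at 37 degrees Celsius, CCF4 for 2.5 h, ratiometric 460/530 nm signal converted to %Activity and fitted to AC50.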

[12] = NFAT Signaling Pathway (AID 444; active = well fitted curve in either direction with a large enough effect, not every such curve was filed as active;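 note: carbachol stimulus at about its EC50 of 1 µM final; % is set by controls: 0 for no effect and ±100 for the full control effect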); conditions: Jurkat NFAT-bla M1, carbachol, beta-lactamase ratio, 5 h; at 7.69 µM (top of the series) unless noted
Summary of the method: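 Jurkat cells with NFAT-driven β-lactamase reporter and co-expressed M1 receptor, stimulated with carbachol (final 1 uM, ~EC50), compound titration, 5 h at 37 °C. CCF4 loaded 1 h at RT; 460/530 nm ratio gave %activity and AC50.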

[13] = Stat Signaling Pathway (AID 446; active = well fitted curve in either direction with a large enough effect, not every such curve was filed as active;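 note: ME-180 cervical cancer cells given 40 pM IL-6 alongside compound; SIE-controlled beta-lactamase reporter measured as 460/530 nm FRET emission ratio; % is set by controls: 0 for no effect and ±100 for the full control effect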); conditions: ME-180 (cervical carcinoma) SIE beta-lactamase reporter, IL-6 stimulated, 5 h; series mostly up to 7.69 µM
Summary of the method: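 Normalization used AC90 stimulation (300 pM IL-6) and AC90 inhibition (125 nM pan-JAK inhibitor at 40 pM IL-6). The underlying signal is SIE-driven beta-lactamase in ME-180 cells after 5 h IL-6 exposure with compound.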

[14] = target: Cytochrome P450 1A2 (Homo sapiens) (UniProt P05177); assay: p450-cyp1a2 (AID 410; calls by dose curve; note: potency is the fitted concentration of half-maximal effect); conditions: recombinant CYP1A2, luciferin-ME demethylation, luminescence; series mostly up to 57 µM
Sequence of Cytochrome P450 1A2 (Homo sapiens) (P05177 whole entry, looked up): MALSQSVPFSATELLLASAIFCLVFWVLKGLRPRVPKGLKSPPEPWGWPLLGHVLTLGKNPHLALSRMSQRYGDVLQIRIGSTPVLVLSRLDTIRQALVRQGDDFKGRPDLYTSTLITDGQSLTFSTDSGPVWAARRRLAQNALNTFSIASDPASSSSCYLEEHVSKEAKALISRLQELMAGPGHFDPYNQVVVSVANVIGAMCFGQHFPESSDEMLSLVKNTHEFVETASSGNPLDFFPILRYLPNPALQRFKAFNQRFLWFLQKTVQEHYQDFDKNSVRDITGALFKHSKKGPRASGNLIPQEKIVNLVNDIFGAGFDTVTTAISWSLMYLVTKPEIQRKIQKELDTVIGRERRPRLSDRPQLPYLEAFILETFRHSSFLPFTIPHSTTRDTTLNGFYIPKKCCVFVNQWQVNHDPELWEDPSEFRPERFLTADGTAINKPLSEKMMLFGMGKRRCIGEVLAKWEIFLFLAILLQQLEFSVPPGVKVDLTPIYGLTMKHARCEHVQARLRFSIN
Summary of the method: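 20nM CYP1A2, 100uM Luciferin-ME (=Km), 100mM KPO4; cpd 10 min RT; +NADPH regen, 60 min RT; stop/detect 20 min; luminescence. Normalized to furafylline 57 uM = full inhibition.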

[15] = target: Cytochrome P450 3A4 (Homo sapiens) (UniProt P08684); assay: qHTS Assay for Activators of Cytochrome P450 3A4 (AID 885); conditions: recombinant CYP3A4, Luciferin-PPXE luminescence, 60 min; series mostly up to 57.1 µM; note: nearly all actives have a fitted effect of over 65% in size
Sequence of Cytochrome P450 3A4 (Homo sapiens) (P08684 whole entry, looked up): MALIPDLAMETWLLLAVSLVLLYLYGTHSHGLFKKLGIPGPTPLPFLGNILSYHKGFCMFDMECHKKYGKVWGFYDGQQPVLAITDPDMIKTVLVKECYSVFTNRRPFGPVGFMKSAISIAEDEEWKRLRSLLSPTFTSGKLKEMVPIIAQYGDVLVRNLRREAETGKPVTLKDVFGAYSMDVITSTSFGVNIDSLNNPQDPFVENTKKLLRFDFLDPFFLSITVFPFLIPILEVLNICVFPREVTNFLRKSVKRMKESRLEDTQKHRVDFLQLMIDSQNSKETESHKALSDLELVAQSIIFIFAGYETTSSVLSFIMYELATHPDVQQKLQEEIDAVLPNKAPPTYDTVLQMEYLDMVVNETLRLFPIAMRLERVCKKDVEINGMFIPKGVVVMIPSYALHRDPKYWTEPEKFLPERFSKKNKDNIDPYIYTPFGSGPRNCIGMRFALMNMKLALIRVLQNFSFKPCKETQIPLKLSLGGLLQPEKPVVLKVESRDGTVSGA
Summary of the method: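 Human CYP3A4 dealkylates Luciferin-PPXE to luciferin, which luciferase detection converts to light. Substrate was at its KM (25uM), buffer 200mM KPO4, reaction 60 min at RT.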

[16] = target: Cytochrome P450 2D6 (Homo sapiens) (UniProt P10635); assay: qHTS Assay for Inhibitors and Substrates of Cytochrome P450 2D6 (AID 891); conditions: recombinant CYP2D6, luciferin-ME EGE luminescence; series mostly up to 57.1 µM; note: potency is the fitted concentration of half-maximal effect; nearly all actives have a fitted effect of over 60% in size
Summary of the method: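 Luminescent read-out of luciferin formed by 5 nM human CYP2D6 demethylating 30 uM Luciferin-ME EGE (Km level) over 60 min at room temperature after NADPH regeneration addition. Data normalized to full inhibition by 1.43 uM quinidine.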

[17] = target: Cytochrome P450 2C9 (Homo sapiens) (UniProt P11712); assay: qHTS Assay for Inhibitors and Substrates of Cytochrome P450 2C9 (AID 883); conditions: recombinant CYP2C9, luciferin-H luminescence, 60 min; series mostly up to 57.1 µM; note: % is set by controls: 0 for no effect and ±100 for the full control effect; nearly all actives have a fitted effect of over 60% in size
Summary of the method: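 Human CYP2C9 (10nM) with Luciferin-H at 100uM (its KM) in 25mM KPO4; compound preincubated 10 min at 37C, then NADPH regeneration for 60 min at 37C. Luciferin read by luminescence after detection reagent; normalized to 57uM sulphaphenazole as full inhibition.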

[18] = target: Cytochrome P450 3A4 (Homo sapiens) (UniProt P08684); assay: qHTS Assay for Inhibitors and Substrates of Cytochrome P450 3A4 (AID 884); conditions: recombinant CYP3A4, Luciferin-PPXE luminescence; series mostly up to 57.1 µM; note: potency is the fitted concentration of half-maximal effect; nearly all actives have a fitted effect of over 50% in size
Summary of the method: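 Luminescent readout of luciferin produced by CYP3A4 (20 nM) dealkylation of Luciferin-PPXE, 25 uM (its KM). NADPH-driven reaction ran 60 min at RT after 10 min compound preincubation; data scaled to 57 uM ketoconazole as 100% inhibition.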

[19] = target: Cytochrome P450 2C19 (Homo sapiens) (UniProt P33261); assay: qHTS Assay for Inhibitors and Substrates of Cytochrome P450 2C19 (AID 899); conditions: recombinant CYP2C19, luciferin-H EGE luminescence; series mostly up to 57.1 µM; note: potency is the fitted concentration of half-maximal effect; nearly all actives have a fitted effect of over 60% in size
Sequence of Cytochrome P450 2C19 (Homo sapiens) (P33261 whole entry, looked up): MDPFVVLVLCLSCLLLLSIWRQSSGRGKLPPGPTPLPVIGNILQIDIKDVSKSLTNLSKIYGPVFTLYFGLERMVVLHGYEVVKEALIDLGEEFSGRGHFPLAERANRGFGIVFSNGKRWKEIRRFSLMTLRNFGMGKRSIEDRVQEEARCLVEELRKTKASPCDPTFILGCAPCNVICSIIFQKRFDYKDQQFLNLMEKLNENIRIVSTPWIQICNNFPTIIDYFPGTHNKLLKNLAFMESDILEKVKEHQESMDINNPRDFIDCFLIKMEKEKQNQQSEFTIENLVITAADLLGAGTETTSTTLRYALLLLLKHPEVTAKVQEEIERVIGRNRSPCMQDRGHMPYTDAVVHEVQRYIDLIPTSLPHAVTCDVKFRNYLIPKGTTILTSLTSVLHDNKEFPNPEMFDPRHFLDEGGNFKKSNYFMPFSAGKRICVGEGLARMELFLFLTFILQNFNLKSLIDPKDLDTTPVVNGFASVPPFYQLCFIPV
Summary of the method: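 5 nM human CYP2C19 with 10uM Luciferin-H EGE (at KM) in 50mM KPO4, compound preincubated 10 min at 37C, then NADPH regeneration for 60 min at 37C. Luciferin read by luminescence after detection reagent; normalized to 57uM ketoconazole as full inhibition.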

Compound | Potency [1] [µM] | activity change, negative = inhibition [2] [%] | Potency [3] [µM] | Potency [4] [µM] | Potency [5] | Potency [6] | Potency [7] | Potency [8] | Potency [9] | Potency [10] | Potency [11] | activity change, negative = inhibition [12] [%] | outcome [13] | Potency [14] | outcome [15] | Potency [16] | activation [11] [%] | activity change, negative = inhibition [17] | Potency [18] | Potency [19]
CN(C)c1ncnc2ccc(-c3cccc(NS(C)(=O)=O)c3)cc12 | > 11.4 | -26.5 | > 46 | > 46 | inactive | inactive | 11.2 µM (active) | 12.6 µM (active) | 12.6 µM (active) | inactive |  |  |  |  |  |  |  |  |  | 
CCNc1ncc2nc(-c3ccc(OC)cc3)c(=O)n(C)c2n1 | > 11.4 | 22.4 |  | > 46 | inactive |  | inactive | inactive | inactive | inactive | 3.98 µM (active) |  |  |  |  |  |  |  |  | 
COCCn1c(=O)c(CCc2ccccc2)nc2cnc(Oc3ccccc3)nc21 | > 11.4 | -27.4 | > 9.22 | > 46 |  | inactive | inactive | inactive | inactive | inactive |  | 7.7 | inactive |  |  |  |  |  |  | 
N#Cc1cccc(-c2nc(NCCN3CCOCC3)c3ccccc3n2)c1 | > 11.4 | -13 | > 46 | > 46 | inactive | inactive | 11.2 µM (active) | 6.31 µM (active) | 7.94 µM (active) | inactive |  |  | inactive | 1 µM (active) | inactive | 7.94 µM (active) | -16.9 |  |  | 
COc1ccccc1CNc1cc(-c2ccccc2CN(C)C)ncn1 | > 11.4 | 4.71 | > 46 | > 46 | inactive |  | inactive | inactive | inactive | inactive |  |  |  |  |  |  |  |  |  | 
O=c1c(-c2ccccc2)nc2cncnc2n1Cc1ccccc1 | > 11.4 | -16.6 | > 9.22 | > 46 | inactive |  | inactive | inactive | inactive | inactive |  | -1.09 | inactive |  |  |  |  |  |  | 
CCNc1ncc2ncc(=O)n(Cc3ccc(F)cc3)c2n1 | > 11.4 | -23.6 | > 9.22 | > 46 | inactive | inactive | 7.94 µM (active) | 6.31 µM (active) | 11.2 µM (active) | inactive |  | 3 |  | 1 µM (active) | inactive |  |  |  |  | 
COc1cccc(-c2nc(N(C)C)c3ccccc3n2)c1 | > 11.4 | 15.5 | > 46 |  | inactive | inactive | 11.2 µM (active) | 7.08 µM (active) | 11.2 µM (active) |  |  | -14.5 |  | 0.251 µM (active) | inactive |  |  | 45.3% [at 2.29 µM] | 5.01 µM (active) | 
COc1ccc(Oc2ncc3nc(-c4cccc(C#N)c4)c(=O)n(CCC#N)c3n2)cc1 | > 11.4 | -20.3 | > 9.22 | > 46 | inactive |  | inactive | inactive | inactive | inactive |  | 14.2 | inactive |  |  |  |  |  |  | 
COCCn1c(=O)c(-c2cc(F)cc(F)c2)nc2cnc(N3CCN(C)CC3)nc21 | > 11.4 | 19.3 | > 9.22 | > 46 | inactive | inactive | inactive | inactive | inactive | inactive | 3.16 µM (active) |  |  | 15.8 µM (active) |  |  |  |  |  | 
COc1cccc(-c2ccc3ncnc(N4CCNCC4)c3c2)c1 | > 11.4 | 1.7 | > 46 | > 46 | inactive |  | 1.78 µM (active) | 2 µM (active) | 1 µM (active) | inactive |  | 11.4 |  |  | inactive |  |  |  |  | 3.16 µM (active)
Clc1ccccc1-c1nc(Nc2ccncc2)c2ccccc2n1 |  | -2.96 |  |  | inactive |  | 7.94 µM (active) | 7.94 µM (active) | 10 µM (active) |  |  | 8.97 | inactive | 0.501 µM (active) | inactive |  |  |  | 3.98 µM (active) | 5.01 µM (active)
N#Cc1ccccc1-c1ccc2ncnc(NCc3cccnc3)c2c1 | > 11.4 | -14.7 | > 46 | > 46 |  |  | 3.16 µM (active) | 5.01 µM (active) |  | inactive |  | 17.5 | inactive |  | inactive |  |  |  |  | 
Cc1noc(C)c1-c1nc(N2CCN(C)CC2)c2ccccc2n1 | > 11.4 | 28.9 | > 46 | > 46 | inactive |  | 15.8 µM (active) | 28.2 µM (active) |  |  |  | -5.52 |  | 0.316 µM (active) |  |  |  |  |  | 
